An excerpt weighted towards active compounds, which were near 4.8% of everything screened.
SMARCA2 act: SMARCA2 (BRM) function activators, primary screen, cell-based, luminescence, high throughput; MG213 cells, MMTV-luciferase reporter, dexamethasone, overnight; activation, % at 9.1 µM; hit rate 1% among 370,000; AID 652017, 2013; in the data active means activation above about 7.8%;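 further: 0% = vehicle wells and 100% = reference activator wells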
DAX1 inh-1: DAX1 (NR0B1) inhibitors on StAR promoter, primary screen, cell-based, luminescence, SF-1 (NR5A1), full-length DAX-1; inhibition, % at 6.8 µM; AID 652010, 2013; HEK293T StAR-luciferase reporter, SF-1/DAX-1 repression relief; hit rate 1.1% among 370,000;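 active means inhibition above the mean over all tested compounds plus 3 SD, cut at about 3.6% in these data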;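 further: 0% = DAX-1 cells with DMSO and 100% = cells lacking DAX-1 with DMSO; higher inhibition means more luminescence from relief of DAX-1 repression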
hcDAF12 agonist: H. contortus DAF-12 nuclear receptor activators, primary screen, cell-based, luminescence, HEK293, lit1-tk-luc reporter; HEK293 hcDAF-12 lit1-tk-luc reporter; 0% DMSO, 100% Δ7-dafachronic acid; activation, % at 6.8 µM; hit rate 1.4% among 370,000; AID 652067, 2013;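 active means activation above the mean of all tested compounds plus 3 SD, cut at about 5.5% in these data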;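 further: 100% = response to 3 µM Δ7-dafachronic acid high control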
ssDAF12 agonist: S. stercoralis DAF-12 nuclear receptor activators, primary screen, cell-based, luminescence, HEK293, GRIP1 co-expression, lit1-tk-luc; HEK293 ssDAF-12/GRIP1 lit1-tk-luc reporter; % of 3 µM dafachronic acid response; activation, % at 6.8 µM; hit rate 1% among 370,000; AID 652126, 2013;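 active means activation above the mean over all tested compounds plus 3 SD, cut at about 0.9% in these data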;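 further: 0% = DMSO-only wells and 100% = 3 µM delta7-dafachronic acid wells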
DAX1 inh-2: DAX1 (NR0B1) inhibitors, primary screen, cell-based, HEK293, Gal4-DAX1, luciferase luminescence; HEK293 Gal4-DAX1 luciferase reporter; Nuclear receptor subfamily 0 group B member 1 (Homo sapiens), P51843; inhibition, % at 6.75 µM; hit rate 0.99% among 340,000;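 active means inhibition above the mean over all tested compounds plus 3 SD, cut at about 4.2% in these data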;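 further: 0% = DAX1-transfected cells with DMSO and 100% = empty-vector control cells with DMSO; inhibition shows as a rise in luminescence from relieved DAX1 repression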
Target sequence (P51843 207-470 limits assumed): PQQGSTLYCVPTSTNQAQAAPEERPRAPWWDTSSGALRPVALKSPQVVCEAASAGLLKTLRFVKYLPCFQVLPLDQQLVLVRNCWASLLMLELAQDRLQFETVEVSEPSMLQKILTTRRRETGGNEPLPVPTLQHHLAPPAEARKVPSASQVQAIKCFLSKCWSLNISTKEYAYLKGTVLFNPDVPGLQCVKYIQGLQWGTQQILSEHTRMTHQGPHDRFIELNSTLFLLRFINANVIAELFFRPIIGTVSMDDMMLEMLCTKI
hgDAF-12 ag: H. glycines DAF-12 receptor agonists, primary screen, cell-based, luminescence, HEK293, GAL4 fusion, UAS-luciferase | Nuclear hormone receptor DAF-12 (Heterodera glycines), GAL4 fusion | HEK293 GAL4-hgDAF12 UAS-luciferase reporter, agonist luminescence; normalized to butyrate control | activation, % at 6.8 µM | hit rate 1.8% among 370,000 | AID 687014, 2013;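 active means activation above a cutoff set at the mean of all screened compounds plus 3 SD, cut at about 10% in these data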;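 further: 0% = DMSO wells and 100% = sodium butyrate wells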
Active calls of the source: *; · = no result given.

SMILES	SMARCA2 act	DAX1 inh-1	hcDAF12 agonist	ssDAF12 agonist	DAX1 inh-2	hgDAF-12 ag
CC1(C)CC(=O)C=C(Nc2ccccc2NC(=O)c2ccc(F)cc2F)C1	-1	-1	0	-1	·	1
COc1ccc(/C=C2\SC(=O)N(CCNC(=O)CN3C(=O)NC4(CCCC4)C3=O)C2=O)cc1	0	4.2*	2	0	2	5
CN(C)S(=O)(=O)c1ccc2nc(NC(=O)c3cccnc3)sc2c1	4	1	3	0	4.7*	11*
O=[N+]([O-])c1ccc(C2=CSC3=NCCN23)cc1	-1	0	0	-1	2	-1
O=C(N/N=C/c1cnc(N2CCCCC2)s1)c1ccc(Cl)cc1	-3	0	0	-2	0	6
Cc1cccc(-c2cccc3c4c([nH]c23)[C@@H]2C[C@H](N(C)C(=O)Nc3ccccc3)[C@H]([C@H](C)O)CN2CC4)c1	5	0	-1	-1	·	-1
CNC(=O)[C@@H](NC(=O)[C@H](CC(C)C)[C@H](O)C(=O)NO)C(C)(C)C	-9	-1	-4	-1	·	-5
CC(C)C(=O)Nc1c(-c2ccccc2)c(=O)c2ccccc2n1C	0	0	2	-2	1	0
C=C1c2ccccc2O[C@H](C(=O)OCC)[C@@H]1C1CCCCC1	-1	4.1*	2	-1	-1	1
O=C1CCC[C@H]2C[C@H](NCc3ccccc3Cl)CC[C@]23CCCN13	·	·	2	0	·	2
COc1ccc(NC(=O)c2cccc(Oc3ccccc3)c2)cn1	-2	-1	-2	-1	-1	2
Cc1ccc(S(=O)(=O)N2CCCCC2)cc1NC(=O)COC(=O)Cc1c(F)cccc1Cl	-1	0	6.1*	-2	-2	-1
Cc1ccc(C(=O)N/N=C\c2ccc3c(c2)OCO3)cn1	1	0	0	-1	0	1
CN(C)S(=O)(=O)c1ccc2c(c1)c(=O)c(C(=O)N1CCOCC1)cn2C	0	1	2	-2	5.9*	3
CCn1cc(Br)c(C(=O)Nc2ccc(Cl)cc2Cl)n1	-3	0	1	1.0*	0	1
Cc1ccc(NC(=O)Cc2ccc(-c3ccccc3)cc2)nc1	0	0	3	-2	1	2
O=C(NNC(=S)Nc1ccccc1)NNC(=S)Nc1ccccc1	2	0	0	-1	0	1
COc1ccc(N2CC(C(=O)N[C@@H](C)C(=O)NC3CCCC3)CC2=O)cc1 (stereo partly specified)	-3	0	2	0	0	-1
c1ccc(CCNc2ncnc3c2cnn3-c2ccccc2)cc1	7	3.7*	3	1	1	12*
C/C(CC(=O)Nc1ccc(C)c(Cl)c1)=N\NC(=O)c1ccco1	7	2	3	1.0*	3	12*
Clc1cccc(Cc2c(-c3cccc(Cl)c3)nc3c4ccccc4ccn23)c1	3	1	4	1.1*	·	3
CCN(CC)c1ccc(N=C2C=CC(=O)C=C2NC(C)=O)cc1	1	3.9*	3	0	·	8
CC(C)n1nnnc1SCC(=O)c1ccc2c(c1)OCCO2	5	1	0	-1	1	3
O=C(O)c1ccc(-c2noc(-c3cccc(F)c3)n2)cc1	4	2	0	-1	2	6
CCCCCC1C(=O)CCC1CC(=O)OC (stereo unspecified)	-1	-1	0	-1	4.4*	2
SMILES	SMARCA2 act	DAX1 inh-1	hcDAF12 agonist	ssDAF12 agonist	DAX1 inh-2	hgDAF-12 ag
CC1OC(CCc2cccc(Cl)c2)Cc2[nH][nH]c(=O)c21 (stereo unspecified)	0	3	4	2.0*	·	7
CC(C)(C)NC(=O)CN(Cc1cccs1)C(=O)CNS(=O)(=O)c1ccc(F)cc1	-3	0	-2	-1	-1	-3
CCOn1c(=O)c(-c2ccc(F)cc2)[n+]([O-])c2ccccc21	-3	0	1	-1	4.8*	-2
O=C(CCc1nnc(-c2ccc3c(c2)OCO3)o1)N1CCC(c2ccc(F)cc2)C1 (stereo unspecified)	6	1	1	1	5.0*	8
O=C(c1cc(-c2ccc(F)cc2)on1)N1CCCCCC1	3	2	2	0	3	12*
CC(=O)c1ccc(Nc2ncnc3c2oc2ccccc23)cc1	2	1	2	1.0*	2	10
C/C(=N\NC(=O)c1ccc(CN(C)S(=O)(=O)c2ccc(C)cc2)cc1)c1ccc(OC(F)F)cc1	-2	-1	0	-2	0	2
CCOC(=O)C1(Cc2ccccc2C)CCCN(Cc2cn(C)nc2C)C1 (stereo unspecified)	-2	1	1	-1	6.1*	-3
O=c1c2ccccc2nc2ccc(NCc3cccs3)nn12	7	2	2	-1	4.7*	6
O=C(NC(=S)Nc1ccc(Br)c(Cl)c1)C1CC1	1	0	5.8*	0	1	2
COc1cc(NC(=O)CC(C)C)ccc1NC(=O)c1ccco1	6	2	0	-1	4.4*	5
CCCCCn1nnnc1C1(C)CSCC(=O)N1Cc1ccco1 (stereo unspecified)	1	-1	-2	-1	·	-4
CC1CCN(C(=O)c2ncn3c2C(=O)NC[C@@H]3C)CC1	0	-1	-2	-1	·	1
CCOC(=O)c1ccc(NC(=S)Nc2ccccc2)cc1	1	0	0	1.2*	0	2
O=C(CSc1nc2c([nH]c3ccccc32)c(=O)n1-c1cccc(Cl)c1)N1CCOCC1	-2	-1	3	-1	0	-1
O=c1[nH]c2ccccc2cc1-c1nnn(-c2ccc(Cl)c(Cl)c2)n1	1	0	4	0	0	2
COc1ccc(C=O)cc1-c1cc(C(C)=O)c2n(c1=O)CCC2	-1	0	-1	1.3*	·	1
COC(=O)c1ccc(NC(=O)CSc2ccccc2)cc1	1	2	1	0	7.4*	5
c1ccc(-c2nc3ccccc3[nH]2)cc1	6	4.4*	4	0	3	12*
Cn1[nH]c2c(c1=O)[C@H](c1ccc(F)cc1)O[C@H](CCc1ccccc1)C2	-4	-1	0	-1	·	-1
Cc1ccnc(NC(=S)N2CC3CN(c4cccc(C(F)(F)F)c4)CC3C2)c1 (stereo unspecified)	·	·	-2	-2	·	1

Compound activity as filed in PubChem.
